Compound activity as filed in PubChem BioAssay.
KB-3-1 cytotox = KB-3-1 parental cell cytotoxicity | KB-3-1 viability, CellTiter-Glo ATP luminescence, 72 h | Potency, µM (titrated, usually from 46.1 µM), usual class: cytotoxic | actives 1.4% (n = 400,000); further: potency means the concentration at half of the fitted maximal effect; nearly all actives have a fitted effect of over 60% in size
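Multi-concentration cytotoxicity screen in KB-3-1 cells grown in DMEM lacking phenol red with 10% FBS. After 72 h at 37 °C with compound, ATP-dependent luminescence was recorded.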
Nrf2 block = blocks Nrf2 signaling; A549 ARE-Fluc reporter, luciferase luminescence, 18-24 h; Potency, µM (top dose mostly 46 µM), without a hit: top-dose activity change, negative = inhibition, most hits filed as inhibitors; actives 2.1% (n = 360,000); further: potency means the concentration at half of the fitted maximal effect; nearly all actives have a fitted effect of over 60% in size
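Cells were seeded and rested 2 h, then exposed to compounds for 18-24 h. CellTiter-Fluor was read first as a viability measure. BugLite was added 15 min before the final luminescent read of ARE-luciferase activity in A549 cells.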
PI4K2A inh = inhibitors of human PI4K2A | Q9BTU6 | purified PI4K2A, ADP-Glo luminescence, 1 h; hits give low values | activity change, negative = inhibition, % at 76.9 µM | actives 0.13% (n = 420,000); in the data active means activity change below about -50%; inconclusive means mostly about -30% to -49%;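 further: -100% = wells without enzyme as full effect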
Target sequence (Q9BTU6 whole entry, looked up): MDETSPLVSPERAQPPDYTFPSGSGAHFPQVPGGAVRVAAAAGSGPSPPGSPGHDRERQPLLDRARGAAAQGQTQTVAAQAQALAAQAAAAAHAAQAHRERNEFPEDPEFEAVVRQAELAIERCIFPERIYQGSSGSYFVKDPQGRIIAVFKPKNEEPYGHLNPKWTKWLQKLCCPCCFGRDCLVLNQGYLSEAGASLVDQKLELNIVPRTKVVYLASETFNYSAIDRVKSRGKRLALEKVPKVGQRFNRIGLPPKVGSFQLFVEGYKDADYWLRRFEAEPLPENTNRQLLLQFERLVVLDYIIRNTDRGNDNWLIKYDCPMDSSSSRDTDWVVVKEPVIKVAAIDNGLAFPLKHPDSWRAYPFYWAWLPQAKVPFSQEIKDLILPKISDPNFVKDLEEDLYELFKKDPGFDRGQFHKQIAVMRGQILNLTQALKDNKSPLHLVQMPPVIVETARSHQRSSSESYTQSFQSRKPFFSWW
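PI4K2A activity was measured by ADP-Glo luminescence: enzyme (4 ug/mL stock) and phosphatidylinositol (1.2 mM stock) in Tris pH 7.5/MgCl2/EGTA/Triton X-100 buffer were reacted with ATP (300 microM stock) for one hour at ambient temperature.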
KB-V1 cytotox = KB-V1 MDR subline cytotoxicity | KB-V1 MDR cells viability, CellTiter-Glo, 72 h | Potency, µM (series often up to 46.1 µM), actives largely listed as cytotoxic | actives 3.4% (n = 400,000) | AID 1347076; further: potency means the concentration at half of the fitted maximal effect; nearly all actives have a fitted effect of over 60% in size
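Luminescent ATP read-out (CellTiter-Glo, 10 min) measures survival of drug-selected KB-V1 MDR cells after 72 h, 37 degrees C compound exposure. Medium: phenol-red-free DMEM, 10% FBS. Values from fitted concentration-response curves.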
Giardia kill = Giardia lamblia killing; activity change, % at 7.66 µM, hits read low; Giardia lamblia trophozoite viability; actives 0.15% (n = 340,000); AID 540267; in the data active means activity change below about -80%; inconclusive means between about -30% and that limit;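 further: parasites exposed to compound for two days anaerobically before the ATP read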
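Killing of trophozoites was scored by loss of ATP luminescence after a 48 hrs anaerobic exposure to compounds at 37 deg C, using 100 cells per well.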
A549 viability = kills or reduces viability of A549 cells in Nrf2 counter-screen | A549 ARE-Fluc cells, CellTiter-Fluor viability, 18-24 h | Potency, µM (highest dose often 46 µM), for the others: at the highest dose activity change, negative = cytotoxicity, usual class: inhibitors | actives 0.16% (n = 390,000) | AID 504648; further: potency means the concentration at half of the fitted maximal effect
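Cytotoxicity counterscreen: CellTiter-Fluor fluorescence was measured in A549 ARE_Fluc cells after 18-24 h of compound exposure in a concentration series. The subsequent BugLite luminescent read reports ARE-luciferase activity.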
Starred values were filed as active, the others as inactive; i = inactive; ? = inconclusive; . = no result shown; ! = a repeat was not active. Compounds with a hit are over-represented: about 5.7% of the library has one in this group of screens. Unless noted, the call rests on the fitted dose curve; in most records, active means well fitted curve in the direction sought with a large enough effect; inconclusive means small, poorly fitted or top-dose-only effect, or another doubt; inactive means no such curve, though single readings can be large; an effect the other way counts as inactive or inconclusive. Unless noted, on the % scale 0 is the no-effect control and ±100 the full control effect.

SMILES	KB-3-1 cytotox	Nrf2 block	PI4K2A inh	KB-V1 cytotox	Giardia kill	A549 viability
CC(C)CN1C(=O)[C@@]2(CC(=O)N(C)C2c2ccccc2)c2cc(-n3cc(CO)nn3)ccc21 (some centres not stated)	.	.	-6	.	.	.
c1ccc(-c2nc(NCCCN3CCOCC3)c3ccccc3n2)cc1	i	1%	1	6.5µM*	20	-6%
COc1cc2c(cc1NC(=O)c1cccc(F)c1)CCCC2	i	16%	7	23µM*	-7	22%
N#C/C(=C\c1cn(CC(=O)N2CCCCC2)c2ccccc12)C(=O)NCc1ccc2c(c1)OCO2	i	?	-1	26µM*	-4	?
Cc1cc(S(=O)(=O)N2CCN(c3ccc(F)cc3)CC2)ccc1-n1cnnn1	i	?	-5	i	-12	0%
COc1ccc(/C=N/Nc2cc(C)nc3ccc(Br)cc23)cc1	?	?	5	16µM*	15	?
CCn1c(SCC(=O)N(C)C)nc2cc(S(=O)(=O)N3CCCCC3)ccc21	i	-10%	2	21µM*	-11	8%
CCCn1c(=O)c(C(=O)NNC(=O)Cc2ccccc2)c(O)c2ccccc21	i	?	0	?	4	-6%
Cc1nc2c(nc1C)C(=O)c1ccccc1C2=O	16µM*	16µM*	-56*	9.2µM*	?	?
COc1ccc(NC(=O)CN(c2ccc(C)cc2)S(=O)(=O)c2c(C)nn(C)c2C)cc1OC	?	8%	-1	13µM*	-13	-7%
O=Cc1ccnc2ccccc12	i	.	.	i	.	.
CCOC(=O)C1CCN(C(=O)c2cc3c(-c4ccc(OC)c(OC)c4)nn(C)c3s2)CC1	i	18%	0	i	5	-4%
COC(=O)c1sccc1NC(=O)Cc1ccc(OC)cc1	i	3%	-1	?	8	?
O=C(NC12CC3CC(CC(C3)C1)C2)c1ccc(N2CCNCC2)c([N+](=O)[O-])c1	18µM*	21%	-3	23µM*	1	-2%
OC[C@]1(O)OC[C@@H](O)[C@H](O)[C@@H]1O	.	.	1	.	.	.
CCC(=O)c1ccc(OCc2ccc(C(=O)OC)cc2)c(OC)c1	i	?	5	?	14	1%
COC(=O)CSc1nnc2n1C(C)(C)Cc1ccccc1-2	i	-4%	0	i	9	17%
COCCn1c(SCc2nc3scc(-c4ccc(Cl)cc4)c3c(=O)[nH]2)nnc1-c1cccc(C)c1	21µM*	?	5	5.2µM*	2	-6%
CCN(CC)c1ccc(/C=N/NC(=O)c2cccc(S(=O)(=O)N3CCOCC3)c2)c(O)c1	7.3µM*	?	4	?	3	?
CC(=O)O[C@]1(C(C)=O)CC[C@H]2[C@@H]3C=CC4=CC(=O)C=C[C@]4(C)[C@H]3CC[C@@]21C	?	?	8	13µM*	2	2%
CCC(C(=O)Nc1cc(OC)ccc1OC)n1c(C)c2cnn(-c3ccccc3)c(=O)c2c1C (configuration not stated)	i	-14%	1	i	.	2%
c1ccc(-n2cnc3cc(NCc4cccs4)ccc32)cc1	?	?	-1	10µM*	-1	-16%
Cc1cc2c(s1)c1cnn(Cc3cccc(Br)c3)c(=O)c1n2C	.	?	.	.	.	-1%
Cc1cc2c(s1)c1cnn(Cc3ccc(C)c(F)c3)c(=O)c1n2C	.	3%	.	.	.	0%
CCc1cc2c(cc3c(=O)n(CC(=O)NC(C)C)nc(CC)n32)s1	.	3%	-2	.	.	-1%
SMILES	KB-3-1 cytotox	Nrf2 block	PI4K2A inh	KB-V1 cytotox	Giardia kill	A549 viability
Cc1cc(NC(=O)C(C)SCC(=O)N(Cc2ccccc2)c2ccccc2)no1 (configuration not stated)	?	?	-5	6.5µM*	-9	-1%
O=C(Cn1c(=O)c(CNc2ccccc2)cc2cc3c(cc21)OCCO3)Nc1ccccc1Cl	.	28%	-6	.	2	0%
COc1ccc(NCc2nnc(SCC(=O)Nc3nc(-c4ccccc4)cs3)n2-c2ccccc2)cc1	13µM*	?	-1	i	18	-20%
O=[N+]([O-])c1ccc(N/N=C/c2sc(N3CCOCC3)nc2-c2ccccc2)c(S(=O)(=O)Nc2ccccc2Cl)c1	9.2µM*	2.6µM*	-3	?	2	9.2µM*
Cc1ccc(NS(=O)(=O)c2ccc3c(c2)N(C)CCO3)cc1C	.	?	.	.	.	0%
NS(=O)(=O)c1ccc(CCNC(=O)Nc2ccc(Cl)c(Cl)c2)cc1	i	21µM*	2	i	26	-27%
CC(C)C[C@H](NC(=O)c1nc[nH]c1C(=O)N[C@@H](CC(C)C)C(=O)OC(C)(C)C)C(=O)OC(C)(C)C	?	26µM*	-3	?	-29	?
CCOc1ccc(NC(=O)Cn2c(=O)n(Cc3ccccc3)c(=O)c3sc4ccccc4c32)cc1	.	0%	-2	.	.	-1%
COc1ccc(C(=O)C2(C(=O)NCCO)CC(c3ccccn3)=NO2)cc1 (configuration not stated)	.	.	6	.	.	.
Cc1cc(C)nc(N2CCN(C(=O)CSc3nc4ccccc4nc3N3CC(C)OC(C)C3)CC2)n1 (configuration not stated)	.	.	-4	.	.	.
O=[N+]([O-])c1cc(S(=O)(=O)Nc2ccccc2)ccc1NCc1ccccc1	i	-1%	-4	?	-5	0%
CS(=O)(=O)Nc1cccc(C2=NN(C(=O)c3ccco3)C(c3ccco3)C2)c1 (configuration not stated)	?	-22%	4	i	-12	-21%
CCOC(=O)c1c(C)[nH]c(C(=O)COC(=O)CNS(=O)(=O)c2ccc(C)cc2)c1C	i	10%	0	4.6µM*	2	7%
CC(C)c1noc2ncc(C(=O)c3cc(Cl)cc(Cl)c3O)cc12	?	10%	1	16µM*	-13	-1%
CCCCOCCCNC(=O)C[C@H]1C(=O)N(Cc2ccc(OC)cc2)C2=CCCC[C@@]21C(=O)OCC	.	.	-2	.	.	.
O=[N+]([O-])c1ccc(NN=C(Oc2ccccc2)c2ccc([N+](=O)[O-])cc2)cc1	?	.	1	i	.	.
CCOc1cc(Br)c(CC(=O)NC2CCCCCC2)cc1OCC	i	-13%	-4	10µM*	-1	-1%
